Screening data: PubChem BioAssay, National Center for Advancing Translational Sciences (NCATS)
FMDV antiviral: antivirals against foot and mouth disease virus; AID 1159524; Potency, µM (top dose mostly 57.9 µM), usual class: inhibitors; FMDV antiviral cell-based qHTS; 410,000 tested, 1.2% active; calls by dose curve; tested in HEK293T cells; also: read-out not given here; nearly all actives have a fitted effect of over 45% in size
Shiga inhibitor: Shiga toxin inhibition | Vero cells, Shiga toxin protein synthesis inhibition reporter | inhibition, % at 38.7 µM | 290,000 tested, 9.2% active; in the data active = inhibition mostly above about 28%, no sharp cut-off; inactive = mostly below about 43%
CHX counter: counter-screen hit for Shiga toxin inhibitors, cycloheximide; cell reporter, cycloheximide protein synthesis inhibition counterscreen; 300,000 tested, 12% active; AID 2314; max response, %; in the data active = max response mostly above about 13%, no sharp cut-off; inactive = mostly below about 14%; also: read at 38.3 µM for the half of the compounds with a filed dose
Sm TGR inh: S. mansoni TGR enzyme inhibition; Q962Y6; purified TGR, DTNB reduction, TNB absorbance 405 nm; Potency, µM (top dose mostly 114 µM), actives largely listed as inhibitors; 360,000 tested, 3% active; active = well fitted inhibition curve with a large enough effect; inconclusive = small, poorly fitted or top-dose-only effect; inactive = no such curve, though single readings can be large or run the other way; also: nearly all actives have a fitted effect of over 60% in size
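First, TGR (20 nM dispensed) and NADPH were mixed with compound. Second, a 15 min room-temperature incubation followed. Third, further NADPH and then DTNB were added to start the reaction. Finally, TNB absorbance was monitored kinetically.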
Of the large screens only hits and unclear results are named; the others gave an inactive call. Hits are enriched below; roughly 12% of the tested compounds scored in any of these assays.

N#Cc1ccccc1CSc1nc2ccsc2c(=O)n1Cc1ccccn1	CHX counter 17.6
COc1cc2c(cc1OC)C(COc1cc(C)cc(C)c1)N(C(=O)COc1ccccc1)CC2 (stereo not given)	FMDV antiviral inconclusive (no result: Shiga inhibitor, CHX counter)
O=c1[nH]c(-c2ccncc2)nc2ccccc12	none
Cc1snnc1C(=O)NC(=S)Nc1ccccc1	Sm TGR inh 8.9µM
COc1cccc(/C=C/C(=O)OCC(=O)c2ccc3c(c2)NC(=O)CO3)c1OC	FMDV antiviral inconclusive
Cc1ccc(OCCNC(=O)/C=C/c2ccco2)cc1C	Shiga inhibitor 78, Sm TGR inh 1.1µM
CC(C)(C)C(=O)CSc1nc2ccsc2c(=O)n1Cc1ccccc1Cl	none (no result: Shiga inhibitor, CHX counter)
Cc1cc(NC(=O)Cn2c(=O)nc(-c3ccccc3F)c3cc(Cl)ccc32)ccc1Br	none (no result: Shiga inhibitor, CHX counter)
O=C(/C=C/Nc1ccccc1)C(F)(F)F	none
CCOC(=O)N1CCN(C(=O)c2ccc3oc(CCc4ccccc4)nc3c2)CC1	none (no result: Shiga inhibitor, CHX counter, Sm TGR inh)
Cc1ccc(-c2c3c(=O)n(C)c(=O)n(C)c3c3cnc4ccccc4n23)cc1	none (no result: Shiga inhibitor, CHX counter)
Cc1ccc(CN(C)C(=O)c2cc(Br)c(Br)s2)o1	Sm TGR inh 50µM
Cc1cc([N+](=O)[O-])ccc1NC(c1nnc(-c2ccccc2)o1)c1ccccc1F (stereo not given)	none (no result: Shiga inhibitor, CHX counter)
O=C1OCC2=C1C(c1ccc3c(c1)OCO3)Sc1ccccc1N2 (stereo not given)	none
Cc1ccc(C(=O)/C=C/c2cc(Br)cc(Br)c2O)o1	FMDV antiviral inconclusive, Sm TGR inh 1.6µM
COc1ccc(NC2C=CS(=O)(=O)C2)cc1 (stereo not given)	none
CCC(=O)Oc1ccc(-c2cnc3ccccc3n2)cc1	CHX counter 32 (no result: FMDV antiviral)
COc1ccc(C2=NN(c3ccc(C(=O)O)cc3)C(c3ccc(OC)c(OC)c3)C2)cc1 (stereo not given)	Shiga inhibitor 53, CHX counter 39
Cc1ccccc1CNC(=O)c1cc2cc(S(=O)(=O)N3CCCCC3)ccc2n1C	none (no result: Shiga inhibitor, CHX counter)
N#CC12COC3(CCCCC3C1(C#N)C#N)OC2=N (stereo not given)	FMDV antiviral 28µM, Sm TGR inh 18µM
COc1ccccc1N1CCN(C(=O)C2CCN(S(=O)(=O)c3cn(C)cn3)CC2)CC1	none (no result: Shiga inhibitor, CHX counter)
CC(C)Cc1ccc(/C=C/C(=O)NC2CC2)cc1	Shiga inhibitor 112.4, CHX counter 71.4
COc1ccccc1C(=O)c1cc2ccc(O)cc2oc1=O	none
CCN=C(N/N=C/c1ccc([N+](=O)[O-])cc1)SC	Sm TGR inh 44.7µM
O=C(NNC(=O)c1cc(-c2ccccc2)nn1-c1ccccc1)c1ccccc1	CHX counter 8.5
COc1ccc2c(c1)C(=O)[C@H](O)[C@@H](c1ccc(OC)c(Br)c1)O2	CHX counter 19
CCOC(=O)C1(CCOc2ccccc2)CCN(Cc2ccncc2)CC1	FMDV antiviral inconclusive, Sm TGR inh 28µM
CCOc1ccccc1NC(=O)Cn1nnc2sc3c(c2c1=O)CCC(C(C)(C)C)C3 (stereo not given)	none (no result: Shiga inhibitor, CHX counter)
COc1ccc(C(=O)Nc2cccc(C(=O)N3CCCCC3)c2)cc1	none
COc1ccc(/C=C/C(=O)c2ccc(Cl)s2)cc1O	CHX counter 24
CC(=O)/C=C/c1ccccc1	none (no result: Shiga inhibitor, CHX counter, Sm TGR inh)
COc1ccc(N2CCN(C(=O)C3Cc4ccccc4CN3C(=O)c3ccccc3)CC2)cc1 (stereo not given)	Shiga inhibitor 71, CHX counter 61
O=C(/C=C/Nc1ccc(F)c(Cl)c1)c1ccco1	Shiga inhibitor 142, CHX counter 68
Cc1ccc(NC(=O)Nc2nnc(SCC(=O)N3CCCCC3)s2)cc1	none (no result: Shiga inhibitor, CHX counter)
O=C(NCCc1ccccc1)c1cnc2ccccc2n1	Shiga inhibitor 106, CHX counter 32
O=C(NNC(=O)C1CCC1)c1ccc(Cl)cc1	none
CCOC(=O)c1c(C)[nH]c(CCC(=O)NCc2cc(OC)c(OC)c(OC)c2)c1C	none (no result: Shiga inhibitor, CHX counter)
Cn1c2cc(S(C)(=O)=O)sc2c2cnn(Cc3ccccc3F)c(=O)c21	none (no result: FMDV antiviral, Sm TGR inh)
O=C(CN1CCN(C(=O)c2ccco2)CC1)N1CCc2[nH]c3ccccc3c2C1	Sm TGR inh 20µM
CCc1ccc(-n2nc(C)c3c(C)cc(=O)n(CC(=O)Nc4cc(C)ccc4C)c32)cc1	none (no result: Shiga inhibitor, CHX counter)
CC(C)(C)c1ccc(C(=O)Nc2ccc([N+](=O)[O-])cn2)cc1	Shiga inhibitor 76, CHX counter 58
NC(=O)C1CCN(c2ncnc3c(-c4ccccc4)nsc23)CC1	Shiga inhibitor 51.1, CHX counter 49.8
O=C(COC(=O)c1cc(-c2ccc(Cl)s2)nc2ccccc12)NCc1ccco1	CHX counter 16, Sm TGR inh 7.9µM
COc1cccc(NC(=O)N2CCCc3ccccc32)c1	Shiga inhibitor 73, CHX counter 47 (no result: Sm TGR inh)
CCC(=O)CC	none (no result: FMDV antiviral, Sm TGR inh)
S=C(NCc1ccc(Cl)c(Cl)c1)NCc1ccco1	none
O=C(NCCCN1CCOCC1)/C(=C/c1ccc(-c2cccc([N+](=O)[O-])c2)o1)NC(=O)c1ccccc1	none (no result: Shiga inhibitor, CHX counter, Sm TGR inh)
COc1cc(C(=O)OCc2cc(=O)n3nc(C(C)C)sc3n2)cc(OC)c1OC	none (no result: Shiga inhibitor, CHX counter)
Cc1ccc(SCC(=O)NCc2ccccc2C)cc1	none
CC(=O)OCOC(=O)CN(CC(=O)OCOC(C)=O)c1ccccc1OCCOc1ccccc1N(CC(=O)OCOC(C)=O)CC(=O)OCOC(C)=O	none (no result: Shiga inhibitor, CHX counter, Sm TGR inh)
CCn1c2ccccc2c2cc(NC(=O)CN3CCCC3)ccc21	none
COc1cccc(C(=O)NC23CC4CC(CC(C4)C2)C3)c1	CHX counter 14.7
Cc1ccc(-n2nnc(-c3cnc4ccccc4c3)n2)cc1	CHX counter 57
CC[C@H](C)[C@H](NC(=O)[C@H](Cc1ccc(O)cc1)NC(=O)[C@@H](NC(=O)[C@@H](N)CCCN=C(N)N)C(C)C)C(=O)N[C@@H](Cc1cnc[nH]1)C(=O)N1CCC[C@H]1C(=O)N[C@@H](Cc1ccccc1)C(=O)O	none (no result: FMDV antiviral, Sm TGR inh)
COc1ccc([C@]23Cc4cc(C#N)ccc4C(O2)c2c(c4ccc(OC)cc4oc2=O)O3)cc1	Sm TGR inh inconclusive (no result: FMDV antiviral)
Cc1cc(C(=O)NNC(=O)/C=C/c2ccco2)c(C)o1	Sm TGR inh 2.82µM (no result: Shiga inhibitor, CHX counter)
CCCCNC(=O)c1ccc(CS(=O)(=O)c2ccc(C)cc2)o1	Sm TGR inh 45µM
CC(C(=O)Nc1ccc(OC(F)(F)F)cc1)N1Cc2ccccc2C1=O (stereo not given)	none (no result: Shiga inhibitor, CHX counter)
CCc1[nH]nc(C(=O)NC2CCCc3c2cnn3-c2cc(C)cc(C)c2)c1C (stereo not given)	Shiga inhibitor 55, CHX counter 27
CN(C)C=Nc1ccc2nc3c(cc2c1)[nH]c1ccccc13	Shiga inhibitor 73.8, CHX counter 38.9
CCOC(=O)c1ccc(NC(=O)c2cccc(C)c2[N+](=O)[O-])cc1	Shiga inhibitor 51.6, CHX counter 20.3
CCCC(C(=O)NCc1cccc(Cl)c1)N1Cc2ccccc2C1=O (stereo not given)	none (no result: Shiga inhibitor, CHX counter)
COC(C/C=C/[C@H](O)[C@@H](C)OCc1ccccc1)OC	none (no result: Shiga inhibitor, CHX counter, Sm TGR inh)
NS(=O)(=O)c1ccc(-c2ccc(C=C3C(=O)c4ccccc4C3=O)o2)cc1	none
CCOC(=O)N/N=C(C)/C=C/c1ccccc1	CHX counter 28
CCOC(=O)c1c(-c2ccccc2)csc1NC(=O)CSc1nc(N)cc(N)n1	FMDV antiviral 18µM
COc1ccc(C(=O)c2c[nH]c3ccccc23)cc1	Shiga inhibitor 65, CHX counter 61
